What all share (assay): DAPPL (digital affinity profiling via proximity ligation, sequencing); 10 mM Tris-HCl pH 7.5, 50 mM NaCl, 1 mM DTT, 4% glycerol, room temperature, 30 min; GST-TFs on glutathione beads, 16-mer random dsDNA library, 0.1% formaldehyde crosslink after washing; high values mean tight binding
The target of one assay is T1, FLI1 (Homo sapiens, UniProt Q01543 1-452).
T1 sequence: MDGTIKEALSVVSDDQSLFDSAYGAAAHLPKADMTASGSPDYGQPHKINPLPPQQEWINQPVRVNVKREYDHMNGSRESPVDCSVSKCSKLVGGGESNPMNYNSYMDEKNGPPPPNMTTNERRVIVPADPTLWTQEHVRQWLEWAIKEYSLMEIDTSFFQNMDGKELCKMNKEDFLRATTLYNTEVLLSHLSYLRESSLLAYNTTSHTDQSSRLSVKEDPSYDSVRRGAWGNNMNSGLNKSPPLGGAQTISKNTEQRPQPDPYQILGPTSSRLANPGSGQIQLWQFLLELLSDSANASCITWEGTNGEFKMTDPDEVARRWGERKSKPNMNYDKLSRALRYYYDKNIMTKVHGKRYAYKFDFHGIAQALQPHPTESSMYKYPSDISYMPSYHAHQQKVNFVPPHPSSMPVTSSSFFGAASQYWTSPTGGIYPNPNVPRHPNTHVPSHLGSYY
The conditions noted are these: protein: recombinant; tags: N-terminal GST; dsDNA, one strand shown. Put shortly:
(§1)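 Pools of DNA-barcoded human transcription factors, expressed in yeast as GST fusions on glutathione beads and combined with a tag-only sample, were incubated with 200 nmole of a 16-mer random double-stranded DNA library. Incubation took 30 min at room temperature in Tris/NaCl/DTT/glycerol buffer and was followed by washing, 0.1% formaldehyde crosslinking, proximity ligation (BsaI/T4 ligase, 1 h, 37 °C), PCR amplification and sequencing on an Illumina NextSeq500. Binding signal is the ratio of a hexamer's read frequency for a factor to its frequency for the tag-only sample.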

The target in another assay is T2, ELK1 (Homo sapiens, UniProt P19419 1-428).
T2 sequence: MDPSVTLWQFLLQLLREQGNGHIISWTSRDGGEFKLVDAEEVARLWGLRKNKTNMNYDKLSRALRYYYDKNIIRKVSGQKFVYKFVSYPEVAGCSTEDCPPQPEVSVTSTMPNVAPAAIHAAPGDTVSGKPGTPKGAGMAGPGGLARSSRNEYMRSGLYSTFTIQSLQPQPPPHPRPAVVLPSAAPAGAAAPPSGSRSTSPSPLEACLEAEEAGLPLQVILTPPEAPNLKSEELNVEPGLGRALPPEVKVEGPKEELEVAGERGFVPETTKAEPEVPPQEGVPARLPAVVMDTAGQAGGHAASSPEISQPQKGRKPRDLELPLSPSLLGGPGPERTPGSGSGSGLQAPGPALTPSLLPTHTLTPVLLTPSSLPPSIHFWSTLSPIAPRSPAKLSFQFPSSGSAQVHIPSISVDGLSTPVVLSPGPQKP
The conditions noted are these: protein: recombinant; tags: N-terminal GST; dsDNA, one strand shown. Put shortly:
as §1

The next assay addresses T3, GABPA (Homo sapiens, UniProt Q06546 1-454).
T3 sequence: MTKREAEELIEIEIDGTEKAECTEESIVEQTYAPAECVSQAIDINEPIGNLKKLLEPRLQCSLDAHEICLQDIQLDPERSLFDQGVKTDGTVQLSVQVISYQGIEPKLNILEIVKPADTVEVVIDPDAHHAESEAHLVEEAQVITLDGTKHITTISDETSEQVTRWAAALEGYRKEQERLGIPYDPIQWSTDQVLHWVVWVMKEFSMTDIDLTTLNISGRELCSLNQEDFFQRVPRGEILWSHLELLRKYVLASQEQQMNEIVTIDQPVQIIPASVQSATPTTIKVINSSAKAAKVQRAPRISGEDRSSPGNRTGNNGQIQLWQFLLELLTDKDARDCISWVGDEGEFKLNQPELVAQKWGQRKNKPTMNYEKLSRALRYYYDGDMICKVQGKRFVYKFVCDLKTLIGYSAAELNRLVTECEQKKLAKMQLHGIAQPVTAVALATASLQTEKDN
The conditions noted are these: protein: recombinant; tags: N-terminal GST; dsDNA, one strand shown. Put shortly:
as §1

The next assay has as its target T4, ERG (Homo sapiens, UniProt P11308 1-479).
T4 sequence: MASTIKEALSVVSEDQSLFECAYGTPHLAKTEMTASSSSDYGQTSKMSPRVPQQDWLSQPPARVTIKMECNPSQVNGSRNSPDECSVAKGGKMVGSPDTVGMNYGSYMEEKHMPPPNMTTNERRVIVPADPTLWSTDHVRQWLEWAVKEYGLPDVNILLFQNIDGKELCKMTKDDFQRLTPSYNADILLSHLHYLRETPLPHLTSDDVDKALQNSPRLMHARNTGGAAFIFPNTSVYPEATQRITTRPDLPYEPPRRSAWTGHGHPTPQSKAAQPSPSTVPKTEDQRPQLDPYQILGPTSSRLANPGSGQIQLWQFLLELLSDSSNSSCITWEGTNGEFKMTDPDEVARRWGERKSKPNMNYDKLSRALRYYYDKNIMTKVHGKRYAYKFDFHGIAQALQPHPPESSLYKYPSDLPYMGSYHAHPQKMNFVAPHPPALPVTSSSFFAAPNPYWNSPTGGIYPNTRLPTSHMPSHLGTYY
The conditions noted are these: protein: recombinant; tags: N-terminal GST; dsDNA, one strand shown. Put shortly:
as §1

A further assay has as its target ELF1 (Homo sapiens, UniProt P32519 1-619). Particulars: protein: recombinant; tags: N-terminal GST; dsDNA, one strand shown. Put shortly:
as §1

The next assay concerns the target T5, EHF (Homo sapiens, UniProt Q9NZC4 1-300).
T5 sequence: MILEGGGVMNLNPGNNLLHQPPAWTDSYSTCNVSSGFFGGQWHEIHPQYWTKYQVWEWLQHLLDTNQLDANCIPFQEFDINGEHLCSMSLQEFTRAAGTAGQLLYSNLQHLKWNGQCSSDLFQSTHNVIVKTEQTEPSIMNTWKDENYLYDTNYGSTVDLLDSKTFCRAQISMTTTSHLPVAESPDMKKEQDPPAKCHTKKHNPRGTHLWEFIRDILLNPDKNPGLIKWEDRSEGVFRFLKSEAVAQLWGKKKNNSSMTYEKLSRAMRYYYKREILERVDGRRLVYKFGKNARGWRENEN
Particulars: protein: recombinant; tags: N-terminal GST; dsDNA, one strand shown. The procedure, abridged:
as §1

The target in another assay is SPIB (Homo sapiens, UniProt Q01892 1-262). Particulars: protein: recombinant; tags: N-terminal GST; dsDNA, one strand shown. The procedure, abridged: as §1
The target in another assay is T6, FEV (Homo sapiens, UniProt Q99581 1-238).
T6 sequence: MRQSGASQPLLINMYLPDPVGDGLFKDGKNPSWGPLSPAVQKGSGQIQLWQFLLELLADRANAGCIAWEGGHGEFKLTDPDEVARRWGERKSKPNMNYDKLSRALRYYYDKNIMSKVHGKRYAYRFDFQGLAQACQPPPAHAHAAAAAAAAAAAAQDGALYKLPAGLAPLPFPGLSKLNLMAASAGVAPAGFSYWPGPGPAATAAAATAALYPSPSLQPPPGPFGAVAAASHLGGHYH
The conditions noted are these: protein: recombinant; tags: N-terminal GST; dsDNA, one strand shown. Put shortly: as §1

The target of the next assay is ETV5 (Homo sapiens, UniProt P41161 1-510). Particulars: protein: recombinant; tags: N-terminal GST; dsDNA, one strand shown. Put shortly:
as §1

For a further assay, the target named is HSF1 (Homo sapiens, UniProt Q00613 1-529). Particulars: protein: recombinant; tags: N-terminal GST; chain copies: 3; dsDNA, one strand shown. Put shortly: as §1
Another assay deals with T7, SPIC (Homo sapiens, UniProt Q8N5J4 1-248).
T7 sequence: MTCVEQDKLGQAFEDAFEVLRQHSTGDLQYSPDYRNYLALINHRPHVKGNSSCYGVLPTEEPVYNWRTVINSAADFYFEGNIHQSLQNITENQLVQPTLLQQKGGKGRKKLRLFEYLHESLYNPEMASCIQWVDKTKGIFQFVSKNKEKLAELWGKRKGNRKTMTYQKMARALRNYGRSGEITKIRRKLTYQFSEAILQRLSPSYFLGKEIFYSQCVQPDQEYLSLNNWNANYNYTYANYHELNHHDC
Particulars: protein: recombinant; tags: N-terminal GST; dsDNA, one strand shown. The procedure, abridged:
as §1

A further assay concerns the target ELF4 (Homo sapiens, UniProt Q99607 1-663). Particulars: protein: recombinant; tags: N-terminal GST; dsDNA, one strand shown. The procedure, abridged: as §1
The next assay addresses T8, ELK4 (Homo sapiens, UniProt P28324-2 1-405).
T8 sequence: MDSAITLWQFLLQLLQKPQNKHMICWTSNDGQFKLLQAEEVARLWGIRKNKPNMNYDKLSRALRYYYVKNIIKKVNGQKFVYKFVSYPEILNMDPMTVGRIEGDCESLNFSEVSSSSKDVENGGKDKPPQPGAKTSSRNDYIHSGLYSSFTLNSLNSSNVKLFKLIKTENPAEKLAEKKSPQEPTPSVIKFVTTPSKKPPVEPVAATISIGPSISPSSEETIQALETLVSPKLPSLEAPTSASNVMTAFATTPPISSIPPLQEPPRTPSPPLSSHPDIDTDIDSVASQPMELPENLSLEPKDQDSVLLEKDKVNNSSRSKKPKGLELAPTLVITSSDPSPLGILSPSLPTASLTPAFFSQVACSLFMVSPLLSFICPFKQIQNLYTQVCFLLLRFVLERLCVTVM
Particulars: protein: recombinant; tags: N-terminal GST; dsDNA, one strand shown. The procedure, abridged:
as §1

The next assay deals with T9, ETV2 (Homo sapiens, UniProt O00321 1-342).
T9 sequence: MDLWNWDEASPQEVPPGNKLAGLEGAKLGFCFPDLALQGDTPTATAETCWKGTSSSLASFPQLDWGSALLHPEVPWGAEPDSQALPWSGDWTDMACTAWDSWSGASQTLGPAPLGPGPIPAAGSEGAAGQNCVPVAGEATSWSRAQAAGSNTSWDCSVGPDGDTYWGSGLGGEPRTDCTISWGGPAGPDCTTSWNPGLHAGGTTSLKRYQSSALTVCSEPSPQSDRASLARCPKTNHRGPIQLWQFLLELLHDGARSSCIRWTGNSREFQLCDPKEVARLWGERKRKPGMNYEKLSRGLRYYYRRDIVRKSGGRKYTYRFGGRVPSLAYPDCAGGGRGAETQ
Particulars: protein: recombinant; tags: N-terminal GST; dsDNA, one strand shown. Put shortly:
as §1

A further assay addresses T10, ELF3 (Homo sapiens, UniProt P78545 1-371).
T10 sequence: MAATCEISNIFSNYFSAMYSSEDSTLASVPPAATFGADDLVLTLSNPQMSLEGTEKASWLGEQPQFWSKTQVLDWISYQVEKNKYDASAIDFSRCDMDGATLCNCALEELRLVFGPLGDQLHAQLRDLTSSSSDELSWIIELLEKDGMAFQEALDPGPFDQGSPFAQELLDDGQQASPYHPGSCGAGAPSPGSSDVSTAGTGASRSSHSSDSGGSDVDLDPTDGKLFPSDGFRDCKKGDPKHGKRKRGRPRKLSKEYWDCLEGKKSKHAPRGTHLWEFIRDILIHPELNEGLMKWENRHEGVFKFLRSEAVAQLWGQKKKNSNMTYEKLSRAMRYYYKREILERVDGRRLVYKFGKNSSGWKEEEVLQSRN
The conditions noted are these: protein: recombinant; tags: N-terminal GST; dsDNA, one strand shown. The procedure, abridged:
as §1

The next assay addresses CRX (Homo sapiens, UniProt O43186 1-299). The conditions noted are these: protein: recombinant; tags: N-terminal GST; dsDNA, one strand shown. Put shortly:
as §1

The target of a further assay is ETV1 (Homo sapiens, UniProt P50549 1-477). Particulars: protein: recombinant; tags: N-terminal GST; dsDNA, one strand shown. The procedure, abridged: as §1
In another assay the target is SPI1 (Homo sapiens, UniProt P17947 1-270). The conditions noted are these: protein: recombinant; tags: N-terminal GST; dsDNA, one strand shown. The procedure, abridged: as §1

Chain of ELF1 (P32519 whole entry): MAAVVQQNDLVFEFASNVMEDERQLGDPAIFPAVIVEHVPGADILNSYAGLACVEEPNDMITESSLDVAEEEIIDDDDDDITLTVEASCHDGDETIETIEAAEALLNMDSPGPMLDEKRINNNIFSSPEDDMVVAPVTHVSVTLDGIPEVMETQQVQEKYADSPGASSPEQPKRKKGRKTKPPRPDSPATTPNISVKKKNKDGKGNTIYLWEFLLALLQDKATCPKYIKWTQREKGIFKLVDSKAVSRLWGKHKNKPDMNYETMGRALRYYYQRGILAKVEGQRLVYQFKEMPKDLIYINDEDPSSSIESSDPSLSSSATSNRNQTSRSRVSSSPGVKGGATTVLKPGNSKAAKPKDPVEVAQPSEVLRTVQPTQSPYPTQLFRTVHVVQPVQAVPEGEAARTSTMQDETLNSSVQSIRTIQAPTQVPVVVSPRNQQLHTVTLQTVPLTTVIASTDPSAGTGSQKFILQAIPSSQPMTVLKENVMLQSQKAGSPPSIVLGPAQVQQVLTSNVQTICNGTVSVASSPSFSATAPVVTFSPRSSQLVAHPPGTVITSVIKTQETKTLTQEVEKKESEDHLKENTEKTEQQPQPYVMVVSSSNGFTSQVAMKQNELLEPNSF
Chain of ELF4 (Q99607 whole entry): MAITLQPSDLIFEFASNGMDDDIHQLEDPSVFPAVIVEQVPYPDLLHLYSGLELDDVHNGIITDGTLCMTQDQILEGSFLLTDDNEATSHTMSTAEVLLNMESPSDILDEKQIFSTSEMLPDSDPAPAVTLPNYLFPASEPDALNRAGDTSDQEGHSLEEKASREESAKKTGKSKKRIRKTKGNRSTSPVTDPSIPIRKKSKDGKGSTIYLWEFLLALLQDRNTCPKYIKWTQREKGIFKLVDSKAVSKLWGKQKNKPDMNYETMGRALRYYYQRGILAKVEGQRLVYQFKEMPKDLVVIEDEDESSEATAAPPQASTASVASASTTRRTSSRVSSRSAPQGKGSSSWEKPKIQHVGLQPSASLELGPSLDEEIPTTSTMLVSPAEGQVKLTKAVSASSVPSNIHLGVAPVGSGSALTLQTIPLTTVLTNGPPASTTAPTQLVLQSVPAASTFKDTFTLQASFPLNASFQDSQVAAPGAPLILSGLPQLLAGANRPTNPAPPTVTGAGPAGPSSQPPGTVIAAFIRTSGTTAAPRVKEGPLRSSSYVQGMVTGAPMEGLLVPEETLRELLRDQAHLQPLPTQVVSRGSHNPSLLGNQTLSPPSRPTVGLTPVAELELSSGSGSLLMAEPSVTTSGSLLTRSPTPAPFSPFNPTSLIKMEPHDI
Chain of HSF1 (Q00613 whole entry): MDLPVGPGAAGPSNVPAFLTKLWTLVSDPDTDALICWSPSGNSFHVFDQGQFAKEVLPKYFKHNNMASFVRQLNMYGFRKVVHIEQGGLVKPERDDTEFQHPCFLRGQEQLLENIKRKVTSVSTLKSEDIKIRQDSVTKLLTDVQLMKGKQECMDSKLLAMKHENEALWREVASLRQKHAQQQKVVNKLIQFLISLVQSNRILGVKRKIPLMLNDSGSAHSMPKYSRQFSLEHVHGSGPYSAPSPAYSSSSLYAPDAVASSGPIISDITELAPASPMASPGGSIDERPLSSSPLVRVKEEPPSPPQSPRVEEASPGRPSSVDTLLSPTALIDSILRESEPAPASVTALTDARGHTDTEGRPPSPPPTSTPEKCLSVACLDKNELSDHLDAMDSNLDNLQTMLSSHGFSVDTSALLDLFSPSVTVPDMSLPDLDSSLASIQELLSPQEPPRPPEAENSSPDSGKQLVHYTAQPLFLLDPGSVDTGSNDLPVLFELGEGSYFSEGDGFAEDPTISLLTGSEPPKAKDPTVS
Chain of SPIB (Q01892 whole entry): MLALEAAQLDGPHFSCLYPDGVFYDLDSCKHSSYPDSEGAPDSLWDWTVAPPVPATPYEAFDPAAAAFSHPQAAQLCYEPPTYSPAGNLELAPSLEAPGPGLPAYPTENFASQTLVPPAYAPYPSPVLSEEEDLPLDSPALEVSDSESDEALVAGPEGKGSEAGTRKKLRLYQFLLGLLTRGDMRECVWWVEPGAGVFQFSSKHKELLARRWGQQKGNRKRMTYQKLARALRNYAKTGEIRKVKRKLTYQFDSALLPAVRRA
Chain of CRX (O43186 whole entry): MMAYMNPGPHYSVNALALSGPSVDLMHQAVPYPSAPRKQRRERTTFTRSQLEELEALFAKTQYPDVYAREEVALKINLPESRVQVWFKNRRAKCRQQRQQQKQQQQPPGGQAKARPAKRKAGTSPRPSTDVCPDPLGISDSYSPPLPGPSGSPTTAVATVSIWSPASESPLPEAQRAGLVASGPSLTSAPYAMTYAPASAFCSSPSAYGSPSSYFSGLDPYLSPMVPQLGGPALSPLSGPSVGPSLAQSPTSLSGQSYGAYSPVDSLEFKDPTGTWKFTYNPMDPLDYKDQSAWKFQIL
Chain of ETV1 (P50549 whole entry): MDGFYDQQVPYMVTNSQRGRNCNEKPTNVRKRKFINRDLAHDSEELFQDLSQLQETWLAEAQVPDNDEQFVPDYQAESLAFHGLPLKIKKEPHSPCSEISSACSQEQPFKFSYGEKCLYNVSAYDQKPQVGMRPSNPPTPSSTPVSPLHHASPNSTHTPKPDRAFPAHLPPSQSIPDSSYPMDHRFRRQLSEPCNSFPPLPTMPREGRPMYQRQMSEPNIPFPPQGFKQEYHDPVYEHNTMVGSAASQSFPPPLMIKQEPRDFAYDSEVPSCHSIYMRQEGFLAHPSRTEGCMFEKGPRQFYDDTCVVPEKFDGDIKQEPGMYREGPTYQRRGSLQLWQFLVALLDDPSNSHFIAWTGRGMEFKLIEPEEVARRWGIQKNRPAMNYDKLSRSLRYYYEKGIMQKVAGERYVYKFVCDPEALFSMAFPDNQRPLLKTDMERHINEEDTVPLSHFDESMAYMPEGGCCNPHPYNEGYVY
Chain of ETV5 (P41161 whole entry): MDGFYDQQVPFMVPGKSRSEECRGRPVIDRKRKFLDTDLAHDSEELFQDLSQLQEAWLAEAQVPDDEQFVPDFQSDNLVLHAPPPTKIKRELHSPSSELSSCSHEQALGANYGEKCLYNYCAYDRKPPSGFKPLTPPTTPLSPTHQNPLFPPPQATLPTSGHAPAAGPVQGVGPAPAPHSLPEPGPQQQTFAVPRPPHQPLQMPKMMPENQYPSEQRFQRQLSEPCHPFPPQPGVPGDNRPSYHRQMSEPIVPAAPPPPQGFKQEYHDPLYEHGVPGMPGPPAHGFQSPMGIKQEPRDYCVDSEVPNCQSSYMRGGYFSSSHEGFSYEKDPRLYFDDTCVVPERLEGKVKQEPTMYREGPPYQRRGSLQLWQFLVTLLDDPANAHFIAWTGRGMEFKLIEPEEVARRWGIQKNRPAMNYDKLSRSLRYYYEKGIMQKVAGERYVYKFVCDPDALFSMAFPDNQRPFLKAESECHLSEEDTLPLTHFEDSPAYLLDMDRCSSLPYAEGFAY

In the case of ACCCGA, the binding signal with FLI1 was 1.05 fold enrichment (6-mer frequency, TF over GST control); with ELK1, 1.02 fold enrichment (6-mer frequency, TF over GST control); in the assay with GABPA, 1.03 fold enrichment (6-mer frequency, TF over GST control); with ERG it was 1.05 fold enrichment (6-mer frequency, TF over GST control); in the assay with ELF1, 1.03 fold enrichment (6-mer frequency, TF over GST control); with EHF, 1.18 fold enrichment (6-mer frequency, TF over GST control). The binding signal in the assay with SPIB is 1.14 fold enrichment (6-mer frequency, TF over GST control); with FEV, 1.1 fold enrichment (6-mer frequency, TF over GST control); with ETV5, 1.08 fold enrichment (6-mer frequency, TF over GST control); in the assay with HSF1 it was 1.21 fold enrichment (6-mer frequency, TF over GST control); with SPIC it was 1.08 fold enrichment (6-mer frequency, TF over GST control); with ELF4, 1.03 fold enrichment (6-mer frequency, TF over GST control). The binding signal in the assay with ELK4 was 1.04 fold enrichment (6-mer frequency, TF over GST control); with ETV2, 1.17 fold enrichment (6-mer frequency, TF over GST control); in the assay with ELF3, 1.11 fold enrichment (6-mer frequency, TF over GST control); with CRX, 1.1 fold enrichment (6-mer frequency, TF over GST control); with ETV1, 1.1 fold enrichment (6-mer frequency, TF over GST control).

In the case of CGAAAG, the binding signal in the assay with FLI1 is 1.15 fold enrichment (6-mer frequency, TF over GST control); with ELK1 it was 1.13 fold enrichment (6-mer frequency, TF over GST control); with GABPA it was 1.08 fold enrichment (6-mer frequency, TF over GST control); with ERG, 1.04 fold enrichment (6-mer frequency, TF over GST control); in the assay with ELF1, 1.09 fold enrichment (6-mer frequency, TF over GST control); in the assay with EHF, 1.01 fold enrichment (6-mer frequency, TF over GST control). Moreover, the binding signal with SPI1 was 1.16 fold enrichment (6-mer frequency, TF over GST control); with SPIB, 1.06 fold enrichment (6-mer frequency, TF over GST control); with FEV it was 1.04 fold enrichment (6-mer frequency, TF over GST control); with ETV5, 1.1 fold enrichment (6-mer frequency, TF over GST control); with HSF1, 1.81 fold enrichment (6-mer frequency, TF over GST control); with SPIC, 1.03 fold enrichment (6-mer frequency, TF over GST control). The binding signal in the assay with ELF4 was 1.06 fold enrichment (6-mer frequency, TF over GST control); with ELK4, 1.09 fold enrichment (6-mer frequency, TF over GST control); with ETV2, 1.13 fold enrichment (6-mer frequency, TF over GST control); with ELF3, 1.21 fold enrichment (6-mer frequency, TF over GST control); with CRX, 1.11 fold enrichment (6-mer frequency, TF over GST control); with ETV1, 1.01 fold enrichment (6-mer frequency, TF over GST control).

The record behind these values is article PMC7862700, “An all-to-all approach to the identification of sequence-specific readers for epigenetic DNA modifications on cytosine”.
